Screens (PubChem BioAssay)
12-LOX inh = ALOX12 (human) lipoxygenase inhibition | P18054 | purified 12hLO, xylenol orange hydroperoxide absorbance | Potency, µM (doses to about 108 µM), without a hit: at the highest dose activity change, negative = inhibition, hits mostly inhibitors | actives 1.1% (n = 580,000); active = well fitted curve in the direction sought with a large enough effect; inconclusive = small, poorly fitted or top-dose-only effect, or another doubt; inactive = no such curve, though single readings can be large; an effect the other way counts as inactive or inconclusive; also: % is scaled to controls: 0 for no effect and ±100 for the full control effect
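Purified human 12hLO at 150 nM in 25 mM Hepes, 0.01% Triton X-100, pH 7.0, preincubated 15 min at room temperature with compound. Reaction started with 40 uM arachidonic acid, 30 min at room temperature. Hydroperoxide measured by Fe-xylenol orange, 573/405 nm absorbance ratio.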
Rango dissoc inh = prevents RanGTP from dissociating the Rango-importin beta complex; Biochemical FRET Rango-importin beta, RanGTP-induced dissociation; Potency, µM (highest dose often 46.1 µM), for the others: at the highest dose activity change, negative = inhibition; actives 0.071% (n = 340,000); also: % of control where 0% means no effect; nearly all actives have a fitted effect of over 45% in size
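Recombinant Rango FRET biosensor (EYFP–snurportin 1 IBB–cerulean CFP10) at 0.1 uM premixed with 0.25 uM importin beta in PBS, 1 mM DTT, 0.02% Tween-20, 0.1% BSA. Compound added 5 min; RanGTP-RCC1 (0.6 uM Ran, 2 mM GTP, 0.2 uM RCC1) then triggers release, read at 45 min.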
PTAP TSG101 blk = blocks PTAP/TSG101 interaction to inhibit HIV-1 budding | Potency, µM (top dose mostly 115 µM), for the others: at the top dose activity change, negative = inhibition, actives largely listed as inhibitors | 340,000 tested, under 10 active | Fluorescence polarization, FITC-PTAP peptide / Tsg101 binding; active = well fitted inhibition curve with a large enough effect in the main read-out, with a control signal flat, not every such curve was filed as active; inconclusive = small, poorly fitted or top-dose-only effect, or effect the other way, or a change in a side signal; inactive = no such curve, though single readings can be large or run the other way; also: % of control where 0% means no effect
Target sequence (Q99816 whole entry, looked up): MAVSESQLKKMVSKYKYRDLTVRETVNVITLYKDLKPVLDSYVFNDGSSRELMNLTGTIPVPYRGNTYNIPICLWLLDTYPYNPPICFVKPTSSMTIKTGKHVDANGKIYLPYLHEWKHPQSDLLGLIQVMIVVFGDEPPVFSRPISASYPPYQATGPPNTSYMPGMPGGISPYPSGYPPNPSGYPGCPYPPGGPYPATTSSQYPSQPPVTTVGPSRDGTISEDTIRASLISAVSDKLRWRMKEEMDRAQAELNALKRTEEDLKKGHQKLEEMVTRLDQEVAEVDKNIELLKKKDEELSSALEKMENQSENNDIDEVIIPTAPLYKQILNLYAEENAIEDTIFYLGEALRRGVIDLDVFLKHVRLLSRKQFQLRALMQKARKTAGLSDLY
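Tsg101 binding domain (10 uM final) was mixed with compound and a FITC-labeled PTAP peptide (50 nM final) in HEPES pH 7.5 buffer with NaCl, Tween 20, EDTA and TCEP; fluorescence polarization was read after 20 min at r.t.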
Rango-impB inh = prevents formation of the Rango-importin beta complex. Q14974. Rango CFP/YFP FRET sensor + importin beta, 45 min. Potency, µM (highest dose often 92.2 µM), for inactives: at the highest dose inhibition of complex formation. actives 0.031% (n = 340,000);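 also: 0% = DMSO wells and 100% = buffer wells lacking importin beta; nearly all actives have a fitted effect of over 15% in size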
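FRET biosensor Rango (snurportin 1 IBB between N-terminal EYFP and C-terminal Cerulean), 50 nM in PBS/1 mM DTT/0.02% Tween-20/0.1% BSA, preincubated 5 min RT with compound; 0.125 microM importin beta added, 45 min RT, CFP/YFP FRET ratio read.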
ClpP mod = qHTS Assay for Activators of ClpP; ATP-dependent Clp protease proteolytic subunit (Bacillus subtilis (strain 168)), P80244; purified B. subtilis ClpP, FRET peptide cleavage, 20 min; Potency, µM (series often up to 57.5 µM), for the others: at the highest dose activity change, negative = active; actives 1.9% (n = 340,000); active = well fitted falling curve with a large enough effect; inconclusive = small, poorly fitted or top-dose-only effect; inactive = no such curve, though single readings can be large or run the other way; also: the source files actives as falling curves though it sought activators and does not explain the sign; nearly all actives have a fitted effect of over 65% in size
Target sequence (P80244 whole entry, looked up): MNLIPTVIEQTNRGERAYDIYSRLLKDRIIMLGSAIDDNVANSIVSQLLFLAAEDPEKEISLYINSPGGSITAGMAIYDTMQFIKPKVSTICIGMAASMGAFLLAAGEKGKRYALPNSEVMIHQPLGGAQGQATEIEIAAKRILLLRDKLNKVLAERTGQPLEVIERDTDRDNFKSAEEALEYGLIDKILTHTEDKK
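Purified B. subtilis ClpP, 10 microg/mL final in Tris/HCl pH8 with KCl, BSA, glycerol and Tween-20, cleaved an Abz/nitrotyrosine-quenched decapeptide. Fluorescence (ex 320, em 430) was read at 0 and 20 min at room temperature. Delta was normalized to 5.8 microM ADEP and DMSO/no-enzyme controls.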
TDP1 block = blocks human tyrosyl-DNA phosphodiesterase 1 | Q9NUW8 | recombinant TDP1, AlphaScreen DNA substrate cleavage | Potency, µM (titrated, usually from 130 µM), without a hit: at the highest dose activity change, negative = inhibition, actives largely listed as inhibitors | actives 0.28% (n = 350,000); active = well fitted curve in the direction sought with a large enough effect; inconclusive = small, poorly fitted or top-dose-only effect, or another doubt; inactive = no such curve, though single readings can be large; an effect the other way counts as inactive or inconclusive; also: % is scaled to controls: 0 for no effect and ±100 for the full control effect; nearly all actives have a fitted effect of over 40% in size
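Recombinant E. coli-expressed Tdp1 (1 nM) preincubated with compound 15 min at RT, then 5'-biotin/3'-phosphotyrosine-FITC DNA substrate (15 nM) added for 5 min. AlphaScreen beads (10 ug/ml) added, 10 min RT; tyrosine-FITC cleavage read as signal loss.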
The depositor's hits bear a star; u = inconclusive; x = not tested or not shown; ! = a repeat was not active; [ ] = dose if it differs, or a comment. Only some compounds are listed: those with a hit (about 2.4% of all), similar ones and a draw of the others. Unless noted, calls follow the shape of the full dose curve. Potency is read from the fitted curve at half-maximal effect.

SMILES	12-LOX inh	Rango dissoc inh	PTAP TSG101 blk	Rango-impB inh	ClpP mod	TDP1 block
S=c1[nH]c(-c2ccc(Cl)cc2Cl)cs1	13µM*	x	x	x	x	x
C/C(=C\c1ccccc1)C1Nc2ccc3ccccc3c2C2=C1C(=O)CC(C)(C)C2 (stereo not drawn)	-18%	x	x	x	x	x
CCOC(=O)CCc1ccc(NC(=O)/C=C/c2ccc([N+](=O)[O-])o2)cc1	8%	10µM*	1%	-6%	1%	x
Cc1ccc(C(=O)OCC(=O)c2ccc(CC(=O)N3CCOCC3)s2)cc1C	1%	u	-4%	u	3%	-17%
CCCNC(=O)CN1C(=O)NC(c2ccc(C)cc2)C2=C1COC2=O (stereo not drawn)	21%	x	x	x	x	x
O=C(C1CC(=O)N(c2ccccc2)C1)N1CCCCCC1 (stereo not drawn)	0%	5%	1%	-5%	0%	2%
COc1cc(NC(=S)NC(=O)c2cccs2)ccc1NC(=O)C(C)C	7.1µM*	-4%	-2%	7%	0%	4%
CCOC(=O)Nc1nnc(/C=C/c2ccc(OC)cc2)s1	9%	-10%	1%	-4%	13µM*	5%
CSCCC(NC(=O)c1cccc([N+](=O)[O-])c1)C(=O)O (stereo not drawn)	3%	-1%	-1%	-4%	25µM*	-1%
Brc1ccc(-c2nc(-c3cccnc3)no2)cc1	8%	x	x	x	x	x
CCOC(=O)C(C(=O)Nc1ccccn1)C1CCCCC1 (stereo not drawn)	u	1%	-9%	0%	28µM*	6%
O=C(CC(=O)N/N=C/c1ccccc1[N+](=O)[O-])N/N=C/c1ccccc1[N+](=O)[O-]	-6%	x	x	x	x	x
CCN1CCCC1CNC(=O)c1cc2c(C)nc3ccccc3c2o1 (stereo not drawn)	17%	7%	-4%	-4%	25µM*	6%
Cc1nc2c(c(-c3ccc(O)cc3)n1)CN(Cc1ccnn1C)CC2	-6%	x	x	x	x	x
c1ccc(-c2oc3ncnc(NCCN4CCOCC4)c3c2-c2ccccc2)cc1	-20%[57.4 µM]	3%	-6%	4%	16µM*	12%
CCOC(=O)c1nsnc1NCCSC(=N)N	45µM*	0%	0%	-2%	4%	-3%
O=C1OC(c2ccc(Br)cc2)=N/C1=C\c1ccco1	-28%	10%	-7%	0%	x	-5%
Cc1ccc([C@H]2N[C@]3(CCCN(Cc4cccn4C)C3=O)[C@H]3C(=O)N(Cc4ccccc4)C(=O)[C@@H]23)cc1	u	x	x	x	0%	x
CC1(C)C2CC=C(/C=N/NC(=S)Nc3ccc(SC(F)F)cc3)C1C2 (stereo not drawn)	32µM*	x	x	x	x	x
Cc1ccc(S(=O)(=O)N2CCCCC2)cc1C(=O)Nc1cccnc1	3%	13%	-8%	-2%	x	20µM*
OC[C@@H]1O[C@H](CNCc2ccc(F)cc2)[C@H](N2CCCC2)[C@@H]1O	-3%[176 µM]	x	x	x	x	x
O=S1(=O)N[C@@H](Cc2ccccc2)COc2cc(NCCCN3CCOCC3)ccc21	50µM*	x	x	x	x	x
COC1CCCN(C(=O)c2cc(-c3cccc(N(C)C)c3)cc3ncn(C)c23)C1 (stereo not drawn)	10%[176 µM]	x	x	x	x	x
O=C(COC(=O)/C=C/c1ccc(Br)o1)NC1CCCCC1	25%	-23%	-3%	u	-4%	x
COc1ccc2c(c1)C1=C(CC2)C(c2ccc(C)cc2)NC(=S)N1 (stereo not drawn)	40µM*	0%	-7%	-6%	-8%	9%
CC1(C)C=C(c2ccc(C=O)s2)CC(C)(C)N1	23%	-11%	-2%	0%	-4%	3%
COC(=O)c1cc(OC)c(OC)cc1NC(=O)Nc1cccc(C(C)=O)c1	6%	-10%	-5%	2%	x	3%
CC1(C)S[C@@H]2[C@H](NC(=O)[C@H](N)c3ccccc3)C(=O)N2[C@H]1C(=O)O	10%	-12%	-2%	0%	-2%	22µM*!
CC(C)Cn1cc(C(=O)N2CCC(C)CC2)c2c3ccccc3n(C)c2c1=O	-15%	-9%	-1%	1%	x	7%
Cc1ccccc1C(=O)NC12CC3CC(CC(C3)C1)C2	-22%	x	x	x	x	x
